Test results: PubChem BioAssay AID687031 (Broad Institute, 2013)
Among all 1,400 compounds or so, about 50 (4%) were called active.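 How the source made its calls: active means fitted curve reaches 30% CPE protection at or below the top valid dose, with every test run called active; inconclusive means test runs disagree, some active and some not; inactive means every test run inactive, including effects in the wrong direction.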 These entries were drawn from the full list. Measured potencies and affinities stand elsewhere.

Assay: Dengue virus 2 cytopathic effect protection, dose response, BHK-21 cells, ATP luminescence, cherry-pick (AID 687031);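 further: 0% = infected DMSO wells and 100% = uninfected cell wells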
Conditions: BHK-21 DENV2 CPE protection, 5 d; series mostly up to 19.5 µM; CPE protection (higher = active): at the top concentration

| Compound | CPE protection (higher = active) |
| --- | --- |
| CS(=O)(=O)N1[C@@H]2CNC[C@H]1C2c1ccc(-c2ccccc2)cc1 (some centres undefined) | 1.08% (inactive) |
| COc1cccc(NC(=O)N2[C@@H]3CNC[C@H]2C3c2ccc(-c3ccccc3)cc2)c1 (some centres undefined) | -7.29% [at 21 µM] (inactive) |
| Cc1ccccc1-c1ccc(C2[C@@H]3CN(C(=O)Cc4ccncc4)C[C@H]2N3)cc1 (some centres undefined) | -5.08% [at 21 µM] (inactive) |
| COc1cccc(-c2ccc3c(c2)[C@H]2[C@H](CCN2S(=O)(=O)c2cn(C)cn2)[C@@H](CO)N3)c1 | -4.08% (inactive) |
| C[C@@H]1CN([C@H](C)CO)C(=O)c2cccc(NC(=O)Nc3ccc4c(c3)OCO4)c2O[C@H]1CN(C)C(=O)Nc1ccccc1 | -7.43% (inactive) |
| CCOC(=O)CC[C@H](NC(=O)Cn1cnc2c(OCc3ccccc3)ncnc21)C(=O)OCC | -6.24% (inactive) |
| COc1ccc(C(CNC(=O)COc2cc(C)ccc2Cl)N2CCCCC2)cc1 (centres undefined) | -7.55% (inactive) |
| COc1ccc2o/c(=N\O)c(C(=O)Nc3ccc(C)cc3)cc2c1 | 21.5% (inactive) |
| COc1cc(S(=O)(=O)NCc2ccncc2)c(OC)cc1Br | -11.7% (inactive) |
| CO[C@@H]1CN(C)C(=O)c2ccc(NC(=O)CC(F)(F)F)cc2OC[C@H](C)N(C(C)=O)C[C@@H]1C | 9.73% (inactive) |
| O=C1Nc2ccccc2SC1c1ccccc1 (centres undefined) | 22.8% (inactive) |
| O=C1Nc2ccccc2C(=O)N(C2CCCC2)C1C(=O)NC1CC1 (centres undefined) | -7.26% (inactive) |
| C[C@@H]1CN([C@H](C)CO)C(=O)c2cc(N(C)C)ccc2O[C@@H](C)CCCCO[C@@H]1CN(C)C(=O)CCC(F)(F)F | 6.42% (inactive) |
| OC(COc1ccc(Cl)cc1Cl)Cn1ccnc1 (centres undefined) | 2.84% (inactive) |
| Cc1nccn1CC(O)COc1ccc(Cl)cc1Cl (centres undefined) | -6.74% (inactive) |
| CCC(C(=O)Nc1c(C)cccc1C)n1c(-c2ccc(=O)[nH]c2)nc2ccccc21 (centres undefined) | 6.71% (inactive) |
| O=C(NCc1ccc2c(c1)OCO2)C(=O)NCC1OCCCN1S(=O)(=O)c1ccccc1 (centres undefined) | -15.4% (inactive) |
| Cc1ccc(C(=O)NCC(=O)Nc2ccc(S(=O)(=O)Nc3cc(C)nc(C)n3)cc2)cc1 | -0.439% (inactive) |
| O=C(C[C@H]1CC[C@@H]2[C@H](COC[C@H](O)CN2C(=O)Cc2ccccc2)O1)NC1CCCC1 | 2.96% [at 21 µM] (inactive) |
| Cc1ccc(S(=O)(=O)Nc2cccc(C(=O)NCCCn3ccnc3)c2)cc1F | -1.15% (inactive) |
| CCOC(=O)N1CCC(NC(=O)c2cccc3c2C(=O)N(CCOC)C3)CC1 | 8.32% (inactive) |
| CCOC(=O)N1CCC(NS(=O)(=O)c2ccc(C#N)cc2)CC1 | -10.4% (inactive) |

| Compound | CPE protection (higher = active) |
| --- | --- |
| CC(C)OC(=O)c1ccc(NCc2cc(O)ccc2O)cc1 | -7.2% (inactive) |
| CCOC(=O)N1C=CC=C[C@@H]2[C@@H](N3C(=O)c4ccccc4C3=O)C(=O)N21 | -9.2% (inactive) |
| COc1ccc(C2CC(c3cccs3)=NN2C(=O)CCC(=O)O)cc1OC (centres undefined) | -2.94% (inactive) |
| COc1ccc(NC(=O)Nc2cccc3c2O[C@H](CN(C)C(=O)Nc2ccc(OC)cc2)[C@@H](C)CN([C@@H](C)CO)C3=O)cc1 | -19.9% (inactive) |
| Cc1cccnc1 | -1.59% (inactive) |
| CC(=O)N1c2ccc(S(=O)(=O)NCCC(=O)N3CCCC(C)C3)cc2CC1C (centres undefined) | -15.9% (inactive) |
| Cc1ccccc1NS(=O)(=O)c1ccc(S(=O)(=O)N2CCCC2)cc1 | 2.34% (inactive) |
| CCOc1ccc(C(=O)Nc2ccc(CN3CCOCC3)cc2)cc1Cl | 2.94% (inactive) |
| Cc1ccc(NC(=O)C2CCCCC2)cc1C | 14.2% (inactive) |
| Brc1ccc(OCc2nnc(SCC3CCCCC3)o2)cc1 | 1.56% (inactive) |
| N#CCSc1ccccc1NC(=O)CN1C(=O)C(=O)N(Cc2ccccc2)C1=O | -15.2% (inactive) |
| COCCNC(=O)CCC1CCN(Cc2ccc(-c3ccccc3)cc2)CC1 | -10.3% (inactive) |
| COc1ccccc1N1CCN(S(=O)(=O)CCNC(=O)CCc2ccccc2)CC1 | 5.74% (inactive) |
| C[C@@H]1CN([C@H](C)CO)C(=O)Cc2cc(NC(=O)CCCCCC(=O)Nc3ccccc3N)ccc2O[C@@H]1CN(C)Cc1ccc(Cl)c(Cl)c1 | -2.74% (inactive) |
| CCc1nc2c(OCCc3cccc(OC)c3)cccn2c1N(C)C(=O)c1ccc(C)cc1 | 3.2% (inactive) |
| CN1[C@@H]2Cn3c(ccc(C4=CCCC4)c3=O)[C@H]1[C@@H](C(=O)N1CCCCC1)[C@@H]2CO | 21.2% (inactive) |
| CCCN1[C@H](C(=O)OC)[C@@H](CO)[C@@H]2Cn3c(ccc(C4=CCCC4)c3=O)[C@@H]21 | 8.66% (inactive) |
| O=C(Nc1ccc2c(c1)OCCO2)c1cccc(C(=O)Nc2ccc3c(c2)OCCO3)c1 | 16.2% (inactive) |
| O=C(COC(=O)CNC(=O)c1ccc(Cl)cc1)Nc1ncc(C(F)(F)F)cc1Cl | 9.18% (inactive) |
| CC1CC(C)CN(C(=O)COC(=O)c2nccnc2N)C1 (centres undefined) | 8.89% (inactive) |
| Cc1ccccc1OCC(=O)OCC(=O)NCCNC(=O)COC(=O)COc1ccccc1C | 7.36% (inactive) |
| O=C(COc1ccc(-c2nnco2)cc1)NCc1ccccc1Cl | -5.13% (inactive) |

| Compound | CPE protection (higher = active) |
| --- | --- |
| Cc1ccccc1S(=O)(=O)N1[C@H](C#N)[C@H](c2ccccc2)[C@@H]1CO | 7.31% [at 21 µM] (inactive) |
| CN1C(=O)c2cc(NC(=O)NC3CCCC3)ccc2OC[C@H]2O[C@@H](CC(=O)NCC3CC3)CC[C@@H]21 | -8.11% [at 23.5 µM] (inactive) |
| Cc1ccccc1-c1cnc(C(O)c2cccc(C)c2C)[nH]1 (centres undefined) | 8.04% (inactive) |
| CC(C)c1ccc(S(=O)(=O)N2CCN(C(=O)n3ccnc3)CC2)cc1 | 3.32% (inactive) |
| CC(=O)Nc1cc(-c2ccc(C(=O)NC3CC3)cc2)cn2c(-c3cccc(C(F)(F)F)c3)cnc12 | -8.05% (inactive) |
| Cc1ccc(NC(=O)C2(c3cccs3)CCOCC2)cc1C | 16.6% (inactive) |
| COc1ccc(C(CNC(=O)CCNC(=O)c2ccc(Br)cc2)N2CCOCC2)cc1 (centres undefined) | 10.9% (inactive) |
| Cc1ccccc1-c1csc(C(C)(O)c2ccccc2)n1 (centres undefined) | 16.6% (inactive) |
| O=C(c1ccncc1)N1CCCC(N2CCN(c3cccc(C(F)(F)F)c3)CC2)C1 (centres undefined) | 22.6% (inactive) |
| O=C(c1cc(C2CC2)on1)N1CCCC(N2CCN(c3cccc(C(F)(F)F)c3)CC2)C1 (centres undefined) | 8.43% (inactive) |
| CN(CC(=O)Nc1ccc(Cl)cc1)C(=O)CCc1nc2sc3c(c2c(=O)[nH]1)CCCC3 | -2.63% (inactive) |
| CC#CCN1C(=O)N[C@@H](c2ccccc2)C(C(=O)OC)=C1C | -2.29% (inactive) |
| COC(=O)[C@@H]1[C@H](CCc2ccccc2)NC(=O)N(Cc2ccccc2)[C@@H]1C | -7.83% (inactive) |
| O=S(=O)(NN=Cc1cccc(Cl)c1)c1ccccc1 | -10.2% (inactive) |
| Cc1ccc2c(COC(=O)CNC(=O)c3ccccc3)cc(=O)oc2c1 | -8.55% (inactive) |
| COc1cc(OC)cc(C(=O)NCCC(c2ccccc2)c2ccccc2)c1 | -16.4% (inactive) |
| C[C@@H]1CCCCO[C@@H](CN(C)S(=O)(=O)c2ccc(F)cc2)[C@@H](C)CN([C@@H](C)CO)C(=O)c2cc(NC(=O)c3ccccc3)ccc2O1 | -0.86% (inactive) |
| C[C@@H]1CN([C@H](C)CO)C(=O)c2cc(NC(=O)c3ccccc3)ccc2O[C@@H](C)CCCCO[C@@H]1CN(C)S(=O)(=O)c1ccc(F)cc1 | 14.4% (inactive) |
| Cc1noc(C)c1NC(=O)Nc1ccc2c(c1)C(=O)N([C@@H](C)CO)C[C@@H](C)[C@@H](CN(C)C)OCCCC[C@@H](C)O2 | -7.08% (inactive) |
| Cc1noc(C)c1NC(=O)Nc1ccc2c(c1)C(=O)N([C@@H](C)CO)C[C@@H](C)[C@@H](CN(C)Cc1ccccc1)OCCCC[C@@H](C)O2 | 18.2% (inactive) |
